# Activity calls are given as the source filed them.
# Legend:
# [1] = optical density shifts of acrAB sulA E. coli – strain DRC41, OD650, 48 h, E. coli filamentation inducer project, primary screen (AID 1152); settings: higher = more signal, called active from +8 up or from −8 down;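 note: E. coli MC1000 strain DRC41 lacking acrAB efflux pump and sulA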
# [2] = probe aLefty1 binding on compound microarray – biochemical, small-molecule microarray, 635/667 nm fluorescence, primary screen (AID 1153); settings: higher = more signal;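 note: score merges spot fluorescence with signal-to-noise ratio from the scanned slide images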
# [3] = plasmodial surface anion channel blockers, osmotic lysis – cell-based, P. falciparum Indochina, OD700, 1 h, primary screen (AID 1154); settings: P. falciparum Indochina infected RBC osmotic lysis, higher = more signal, called active from +8 up or from −8 down
# [4] = plasmodial surface anion channel blockers, osmotic lysis – cell-based, P. falciparum Indochina, OD700, 2 h, primary screen (AID 1155);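 note: lysis reports solute entry through the parasite surface anion channel PSAC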; settings: P. falciparum Indochina infected erythrocytes, higher = more signal, called active from +8 up or from −8 down
# [5] = changes in parasitized red cell lysis, either direction – P. falciparum Indochina, OD700, 3 h, PSAC antagonist project, primary screen (AID 1156); settings: P. falciparum-infected erythrocytes, osmotic lysis, higher = more signal, called active from +8 up or from −8 down
# [6] = plasmodial surface anion channel blockers, osmotic lysis – cell-based, P. falciparum Indochina, OD700, 18 h, primary screen (AID 1157); settings: P. falciparum Indochina infected erythrocytes, osmotic lysis OD700, 18 h; higher = more signal, called active from +8 up or from −8 down
# [7] = S6 kinase pathway phospho-S6 level changes – cell-based, A549, cytoblot, luminescence, serum-stimulated, primary screen (AID 1158); settings: 5 h, higher = more signal;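 note: serum-stimulated A549 lung adenocarcinoma cells; signal is phosphorylated S6 detected by cytoblot immunostaining with HRP secondary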
# [8] = biological target: NADPH oxidase 2 (Homo sapiens) (UniProt P04839); assay: compounds shifting NOX2 Amplex Red fluorescence – cell-based, HEK293-NOX2, PMA-stimulated, NOX inhibitor project, primary screen (AID 1159); settings: 45 min, higher = more signal, called active from +8 up or from −8 down; note: test concentration not given here
# [9] = biological target: NADPH oxidase 4 (Homo sapiens) (UniProt Q9NPH5); assay: compounds shifting NOX4 Amplex Red fluorescence – cell-based, HEK293-NOX4, tetracycline-induced, NOX inhibitor project, primary screen (AID 1160); settings: HEK293-NOX4, Amplex Red H2O2 fluorescence, 45 min; higher = more signal, called active from +8 up or from −8 down
# [10] = biological target: NADPH oxidase 5 (Homo sapiens) (UniProt Q96PH1); assay: compounds shifting NOX5 Amplex Red fluorescence – cell-based, HEK293-NOX5, NOX inhibitor project, primary screen (AID 1161); settings: HEK293-NOX5, ionomycin, 45 min, higher = more signal
# [11] = compound effects on lung adenocarcinoma cell viability – A549, calcein-AM fluorescence, 48 h, basal, profiling panel (AID 1162); settings: higher = more signal; note: test concentration not given here
# [12] = compound effects on differentiated 3T3-L1 adipocyte viability – cell-based, 3T3-L1 adipocytes, calcein-AM fluorescence, 48 h, basal, profiling panel (AID 1163); settings: 3T3-L1 adipocytes viability, higher = more signal; note: test concentration not given here
# [13] = compound effects on hepatocellular carcinoma cell viability – HepG2, calcein-AM fluorescence, 48 h, basal, profiling panel (AID 1164); settings: higher = more signal; note: test concentration not given here
# [14] = compound effects on multiple myeloma cell viability – MM1S, calcein-AM fluorescence, 48 h, basal, profiling panel (AID 1165); settings: higher = more signal;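 note: viability of MM1S multiple myeloma cells under basal unstimulated conditions; test concentration not given here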
# [15] = calcein-AM signal in unstimulated myeloma cells – cell-based, calcein-AM fluorescence, 48 h, PK04 Diversity Set, profiling panel (AID 1166); settings: RPMI8226 myeloma viability, higher = more signal;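 note: cells grown under basal conditions without added stimulus; test concentration not given here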
# [16] = JC-1 mitochondrial signal, unstimulated HepG2 cells – cell-based, JC-1 fluorescence, 24 h, 100 nL compound, profiling panel (AID 1167); settings: HepG2 mitochondrial potential, higher = more signal; note: test concentration not given here
# [17] = JC-1 mitochondrial signal, unstimulated adipocytes – cell-based, JC-1 fluorescence, 3T3-L1 adipocytes, 24 h, 100 nL compound, profiling panel (AID 1168); settings: JC-1 mitochondrial fluorescence, higher = more signal, called active from +8 up or from −8 down; note: test concentration not given here
# [18] = JC-1 mitochondrial signal, unstimulated myeloma cells – cell-based, JC-1 fluorescence, RPMI8226, 24 h, 100 nL compound, profiling panel (AID 1169); settings: JC-1 mitochondrial potential fluorescence, higher = more signal; note: test concentration not given here
# [19] = JC-1 mitochondrial signal, unstimulated MM1S myeloma – cell-based, JC-1 fluorescence, 24 h, 100 nL compound, profiling panel (AID 1170); settings: MM1S mitochondrial potential, higher = more signal; note: test concentration not given here
# [20] = resazurin metabolic signal in A549 cells – cell-based, resazurin fluorescence, 24 h, PK04 Diversity Set, profiling panel (AID 1171); settings: A549 viability, higher = more signal, called active from +8 up or from −8 down; note: test concentration not given here
# Sequence of NADPH oxidase 4 (Homo sapiens) (Q9NPH5 whole entry, looked up): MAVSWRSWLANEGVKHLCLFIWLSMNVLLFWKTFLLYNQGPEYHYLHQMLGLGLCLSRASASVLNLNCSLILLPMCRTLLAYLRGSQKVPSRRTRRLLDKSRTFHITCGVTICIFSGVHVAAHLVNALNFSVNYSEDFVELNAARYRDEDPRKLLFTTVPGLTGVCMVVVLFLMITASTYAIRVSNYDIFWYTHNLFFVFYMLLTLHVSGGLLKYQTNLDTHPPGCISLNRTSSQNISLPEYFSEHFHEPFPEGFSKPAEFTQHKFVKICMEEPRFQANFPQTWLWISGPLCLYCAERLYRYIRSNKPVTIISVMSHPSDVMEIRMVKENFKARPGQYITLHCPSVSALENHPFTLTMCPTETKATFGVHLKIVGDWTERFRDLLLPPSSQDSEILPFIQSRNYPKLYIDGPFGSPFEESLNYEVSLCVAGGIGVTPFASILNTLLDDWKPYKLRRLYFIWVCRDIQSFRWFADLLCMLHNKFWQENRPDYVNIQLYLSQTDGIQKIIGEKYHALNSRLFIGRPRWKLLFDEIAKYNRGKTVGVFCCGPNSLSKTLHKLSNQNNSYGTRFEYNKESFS
# Sequence of NADPH oxidase 5 (Homo sapiens) (Q96PH1 whole entry, looked up): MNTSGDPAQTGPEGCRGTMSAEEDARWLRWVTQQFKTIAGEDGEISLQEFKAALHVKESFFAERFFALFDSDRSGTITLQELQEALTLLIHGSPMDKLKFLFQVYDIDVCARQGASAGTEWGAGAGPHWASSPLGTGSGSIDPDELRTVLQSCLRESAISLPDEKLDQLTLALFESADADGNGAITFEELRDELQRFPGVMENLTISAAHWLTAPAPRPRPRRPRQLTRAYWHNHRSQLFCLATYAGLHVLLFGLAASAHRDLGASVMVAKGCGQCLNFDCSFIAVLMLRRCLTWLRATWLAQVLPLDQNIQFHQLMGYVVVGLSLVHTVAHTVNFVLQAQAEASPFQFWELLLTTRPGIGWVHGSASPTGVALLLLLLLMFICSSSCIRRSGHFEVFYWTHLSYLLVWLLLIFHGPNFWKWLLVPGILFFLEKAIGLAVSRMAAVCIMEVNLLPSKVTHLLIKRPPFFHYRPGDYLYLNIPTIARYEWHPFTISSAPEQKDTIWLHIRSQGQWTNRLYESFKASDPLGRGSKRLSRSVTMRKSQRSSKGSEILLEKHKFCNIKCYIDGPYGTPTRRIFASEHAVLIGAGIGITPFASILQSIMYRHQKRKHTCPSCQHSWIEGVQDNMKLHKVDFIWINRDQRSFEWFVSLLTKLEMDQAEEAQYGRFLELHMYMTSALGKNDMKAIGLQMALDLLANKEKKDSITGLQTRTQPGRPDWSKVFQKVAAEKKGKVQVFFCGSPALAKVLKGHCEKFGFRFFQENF
# Sequence of NADPH oxidase 2 (Homo sapiens) (P04839 whole entry, looked up): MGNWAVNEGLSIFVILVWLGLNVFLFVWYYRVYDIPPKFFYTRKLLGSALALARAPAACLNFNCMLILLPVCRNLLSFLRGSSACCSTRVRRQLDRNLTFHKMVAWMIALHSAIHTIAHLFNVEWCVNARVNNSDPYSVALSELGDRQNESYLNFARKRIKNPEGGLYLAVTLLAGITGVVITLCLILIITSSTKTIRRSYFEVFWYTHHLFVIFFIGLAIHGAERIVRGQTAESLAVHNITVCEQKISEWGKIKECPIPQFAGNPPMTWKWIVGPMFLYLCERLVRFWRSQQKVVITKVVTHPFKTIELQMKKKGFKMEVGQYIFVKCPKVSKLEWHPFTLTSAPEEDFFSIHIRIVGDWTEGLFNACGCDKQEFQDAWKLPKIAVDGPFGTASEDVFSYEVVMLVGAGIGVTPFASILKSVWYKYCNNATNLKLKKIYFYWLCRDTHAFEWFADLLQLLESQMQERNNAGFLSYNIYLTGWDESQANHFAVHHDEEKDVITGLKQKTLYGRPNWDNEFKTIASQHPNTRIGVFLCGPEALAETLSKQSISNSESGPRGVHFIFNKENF
SMILES,z-score [1],composite z-score [2],z-score [3],z-score [4],z-score [5],z-score [6],z-score [7],z-score [8],z-score [9],z-score [10],z-score [11],z-score [12],z-score [13],z-score [14],z-score [15],z-score [16],z-score [17],z-score [18],z-score [19],z-score [20]
C[N+](C)(C)CCCC[C@@H]1NC(=O)[C@@H]2C[C@H](C(=O)NCCCCCN)[C@H](c3ccc(O)cc3)N2C1=O,1.31 (inactive),0.906,0.455 (inactive),0.0158 (inactive),-0.284 (inactive),-1.78 (inactive),0.612,-0.102 (inactive),-0.316 (inactive),1.33,1.01,0.641,0.383,0.312,0.828,1.79,-0.13 (inactive),0.243,0.41,-0.0115 (inactive)
[N-]=[N+]=NCc1ccccc1[C@@H]1OC(c2ccc(OCCCO)cc2)=N[C@]1(CCS(=O)(=O)c1ccccc1)C(N)=O,1.06 (inactive),0.428,26.4 (active),14.7 (active),0.618 (inactive),1.75 (inactive),-0.353,-0.282 (inactive),1.13 (inactive),2.23,0.338,-0.676,0.834,0.369,0.102,-1.67,-0.0551 (inactive),-0.875,-1.16,-0.174 (inactive)
C=CC[C@]1(C(N)=O)COC(c2ccc(OCCCO)cc2)=N1,1.3 (inactive),0.269,3.06 (inactive),0.167 (inactive),0.111 (inactive),0.322 (inactive),0.537,-2.3 (inactive),0.13 (inactive),-0.131,0.669,-0.793,0.0717,0.327,1.3,0.16,0.654 (inactive),0.702,-0.753,0.381 (inactive)
NCCCCCNC(=O)[C@H]1C[C@H]2C(=O)N3CCC[C@H]3C(=O)N2[C@H]1c1ccc(O)cc1,-0.607 (inactive),1.17,0.888 (inactive),0.0655 (inactive),-1.9 (inactive),0.0061 (inactive),-0.604,0.0724 (inactive),0.719 (inactive),-0.182,-0.246,0.339,-0.0476,-1.11,-0.177,-0.0181,0.0417 (inactive),-0.398,0.286,-0.166 (inactive)
C#CCN1[C@@H](Cc2ccc(O)cc2)C(=O)O[C@H](Cc2ccccc2)[C@@H]1/C=C/C1CC1,-0.332 (inactive),-0.196,2.45 (inactive),0.0937 (inactive),-1.15 (inactive),0.0357 (inactive),-0.663,-0.759 (inactive),-0.462 (inactive),-1.54,-2.82,-0.145,-3.44,-3.22,-3.96,-3.57,-0.0548 (inactive),-1.23,-0.744,-1.01 (inactive)
CO[C@H]1O[C@H](CO)[C@@H](OC(=O)Nc2ccc(Oc3ccccc3)cc2)[C@H](OC(=O)Nc2ccc3c(c2)OCO3)[C@@H]1OC(=O)Nc1ccc2c(c1)OCO2,0.599 (inactive),0.0751,12.3 (active),2.93 (inactive),0.403 (inactive),1.7 (inactive),0.377,1.24 (inactive),-0.397 (inactive),-0.967,-0.882,-0.132,-0.845,-2.21,-1.74,-0.594,1.02 (inactive),-0.48,-0.751,-1.29 (inactive)
CC(c1ccccc1)C(O)C1C=CC2C(=O)N(C)C(=O)C2N1NC(=O)OC(C)(C)C (stereo not given),-0.288 (inactive),0.839,0.667 (inactive),0.871 (inactive),-0.344 (inactive),0.508 (inactive),-0.683,-0.326 (inactive),-0.289 (inactive),-1.2,-0.431,0.173,-0.527,-0.391,-0.347,-0.741,-0.439 (inactive),-0.104,0.772,0.866 (inactive)
CCN(CC)c1ccc(N2CC=CC34O[C@@H]5C=CCOC(=O)[C@@H]5[C@H]3C(=O)N(CCCCCCO)[C@@H]4C2=O)cc1 (stereo not given in full),2.74 (inactive),0.176,2.21 (inactive),0.184 (inactive),0.404 (inactive),-0.313 (inactive),0.411,-0.262 (inactive),0.301 (inactive),1.17,-0.705,0.839,-0.0976,1.4,0.922,0.554,1.21 (inactive),0.267,-0.72,1.37 (inactive)
